According to the supplement of paper PMC10338343:
± gives the standard deviation.

System: MILI (PIWIL2) piRISC loaded with L1MC piRNA (26 nt)
Assay: pre-steady-state target cleavage rate (min^-1); guide: L1MC piRNA 5'p-UAACUAAAUACUAUGCAAGCUGUAGG; MIWI and MILI are mouse PIWI proteins and EfPiwi is from a freshwater sponge; tags in brackets are library labels; higher = faster piRNA-guided slicing of the target
Settings: auxiliary factor: 500 nM mouse GTSF1
Method in brief: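 Cleave-'n-Seq used a transcribed, DNA-blocked target RNA library at 0.1 nM and active affinity-purified piRISC with one synthetic guide at 1 nM, with or without 500 nM GTSF1 partner protein, in HEPES–potassium acetate buffer at 33 °C for 0–8 or 0–960 min. Uncleaved targets were sequenced and normalised to depth and to weakly complementary targets, and three trials were pooled with k3 capped at 0.0001 min^-1. The pre-steady-state cleavage rate was estimated by a burst-and-steady-state fit.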

Sequence | pre-steady-state target cleavage rate
UCCUGGAUCAGCAAGCAUAGUAUUUAGAAA | 0.101 ± 0.013
UCCUGCUUGUGCUUGCAUAGUAUUUACAAA | 0.0112 ± 0.0055
UCCUGGAUCUCGUUGCAUAGUAUUUAGAAA | 0.141 ± 0.024
